For 58 molecules, inhibition results are on record in PubChem BioAssay AID2013 (Sanford-Burnham Center for Chemical Genomics, 2009).

SMILES strings stand for the structures. Among all 290,000 compounds or so, about 370 (0.13%) were called active.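 Rule for the calls: active = spots per cell inhibited over 60%, with over 100 cells counted and total cytoplasm intensity under 500,000; inconclusive = wells with under 100 cells, flagged as likely toxic; inactive = the rest.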 Shown is part of a subset that was picked to be rich in actives. Potency and affinity values are given separately.

For the experiment, the target named is G-protein coupled receptor 55 (Homo sapiens) (UniProt Q9Y2T6). Kind of experiment: inhibition of LPI-stimulated GPR55 beta-arrestin translocation – imaging, U2OS, beta-arrestin-GFP, LPI agonist, primary screen (AID 2013).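 Note: U2OS cells stably carrying GPR55 and arrestin-GFP stimulated by 5 µM LPI near EC80; imaged beta-arrestin-GFP aggregate spots per cell after agonist stimulation; plate controls were LPI-stimulated DMSO wells for no effect and DMSO wells without LPI for full effect.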 Particulars: LPI antagonism, at 10 µM, active compounds read high.
Sequence of G-protein coupled receptor 55 (Homo sapiens) (Q9Y2T6 whole entry, looked up): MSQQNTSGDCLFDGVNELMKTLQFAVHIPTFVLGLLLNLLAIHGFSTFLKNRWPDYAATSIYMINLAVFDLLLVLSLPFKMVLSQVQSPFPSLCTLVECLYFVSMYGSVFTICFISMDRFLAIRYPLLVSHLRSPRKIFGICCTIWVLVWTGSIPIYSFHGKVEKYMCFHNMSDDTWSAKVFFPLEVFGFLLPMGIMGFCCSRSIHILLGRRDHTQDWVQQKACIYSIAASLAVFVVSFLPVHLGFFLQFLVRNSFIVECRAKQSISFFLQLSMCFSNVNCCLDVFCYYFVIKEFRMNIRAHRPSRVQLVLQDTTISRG
Turning to `COc1ccc(C(CCNCc2ccccc2)c2ccc(F)cc2)cc1` (stereo not drawn), the inhibition is 37.5% (inactive).
To `CCOC(=O)c1ccccc1NC(=S)N1CCCCC1` belongs 4.2% (inactive); to `Cc1cc(C)c(NC(=O)c2ccccc2C(=O)c2ccccc2)c(C)c1`, 10.3% (inactive); to `O=C(N/N=C\c1ccncc1)c1ccc(Br)s1`, -6.3% (inactive).
`CN(Cc1ccc(Cl)cc1Cl)C(=O)CNC(=O)c1ccco1`: the inhibition is 8.3% (inactive).
Under `N=c1c2c(-c3ccccc3)c(-c3ccccc3)n(Cc3ccco3)c2ncn1CCO` stands 58.3% (inactive); under `Cc1ccc(C)c(NC(=O)c2ccccc2C(=O)c2ccccc2)c1`, 79.4% (active).
To `Cc1ccc(SCc2cn3cccnc3n2)cc1` belongs -13.1% (inactive); to `COc1ccc(Cl)cc1C(=O)NCCN(C)C`, -0.9% (inactive); to `CCOC(=O)/C(C#N)=C\c1cccnc1`, 0.9% (inactive).
`COC(=O)C1=C(C)N(Cc2ccccc2)C(=O)N[C@H]1c1cccc(C(F)(F)F)c1`: the inhibition is 6.8% (inactive).
To `Cc1cc(C(=O)NCC23CC4CC(CC(C4)C2)C3)c(C)o1` belongs 72.6% (active); to `[N-]=[N+]=N[C@@H](CCN1CC[C@H](NC(=O)OCc2ccccc2)CCC1=O)c1ccccc1`, 6.9% (inactive); to `Cc1cc(C)n(CC(=O)N/N=C/c2cccs2)n1`, 7.5% (inactive).
In the case of `CCOc1ccc(OCc2ccc(C(=O)N3CCCCC3)o2)cc1`, the inhibition was 18.5% (inactive).
To `C=CCN(c1ccccc1)S(=O)(=O)c1c(C)[nH]c(=O)[nH]c1=O` belongs 0.3% (inactive); to `CC(C)(C)n1nnnc1C(c1cccnc1)N(Cc1ccccc1)Cc1cccs1` (stereo not drawn), 59.7% (inactive).
For the molecule `CN(c1ccc(C(=O)NCCSCc2ccccc2)cc1)S(=O)(=O)c1ccccc1`, the inhibition was -5.5% (inactive).
Under `O=C(O)c1cc(NS(=O)(=O)c2ccc(N3CCCCC3)c([N+](=O)[O-])c2)cc(C(=O)O)c1` stands 5% (inactive); under `COc1ccc(NS(=O)(=O)c2ccc(OC)c(N(C)S(=O)(=O)c3ccc(Cl)cc3)c2)cc1`, 1.4% (inactive).
To `COc1ccc(NC(=O)/C(Cl)=C(/Cl)S(=O)(=O)Cc2ccc(C)cc2)cn1` belongs -0.1% (inactive); to `CCN1CCN(CCNC(=O)c2ccc(/C=C3/Sc4ccccc4N(Cc4cccc(Cl)c4)C3=O)cc2)CC1`, 7.6% (inactive).
To `CCc1ccc(C(=O)NC(=S)Nc2ccc(N3CCOCC3)cc2)cc1` belongs 4.3% (inactive); to `COc1cc(NS(=O)(=O)c2ccc(Nc3nc(-c4cccc([N+](=O)[O-])c4)cs3)cc2)nc(OC)n1`, 0.2% (inactive); to `CCOC(=O)C1=C(c2ccccc2)NC(=O)NC1c1ccc(OC)cc1OC` (stereo not drawn), 11.3% (inactive).
On to `N#CCSc1ccsc1C(=O)Nc1ccc(F)cc1`, for which the inhibition was 2.6% (inactive).
Under `COc1ccc(Br)cc1S(=O)(=O)Nc1cccc(C)n1` stands 9.5% (inactive); under `CC1CN(C(=O)COC(=O)c2ccc(O)cc2)CC(C)O1` (stereo not drawn), 6.6% (inactive).
To `O=C(COC(=O)CCC(=O)c1cccs1)NC(=O)c1ccc(OC(F)F)cc1` belongs 6.3% (inactive); to `COc1ccccc1C(c1nnnn1Cc1ccco1)N1CCN(c2cccc(C)c2C)CC1` (stereo not drawn), 15.4% (inactive).
To `Cc1cc(C(=O)Cn2nc(C(=O)O)c3ccccc3c2=O)c(C)n1C1CC1` belongs 3.9% (inactive).
As to `CCCc1ccc(Oc2cn[nH]c2-c2ccc(O)c(C)c2O)cc1`, the inhibition is 20.9% (inactive).
Consider `O=C(/C=C/c1ccc(S(=O)(=O)N2CCOCC2)cc1)N1CCN(c2ccccc2)CC1`, for which the inhibition was -10.2% (inactive).
Under `c1ccc(CNc2nc(NCc3ccccc3)c3ccccc3n2)cc1` stands 72% (active); under `Cc1ccc(C)c(NC(=O)CN(C)C(=O)/C=C/c2ccco2)c1`, -6.6% (inactive).
Consider `O=C1/C(=C/c2cccnc2)SC(=S)N1C1CCS(=O)(=O)C1` (stereo not drawn), for which the inhibition was 3.6% (inactive).
Under `COc1cccc(N2CCN(c3ncnc4c3[nH]c3ccccc34)CC2C)c1` (stereo not drawn) stands 33% (inactive); under `COc1ccc2cc(C(=O)C3CCCN(C(=O)c4cc5nc(C)cc(C)n5n4)C3)ccc2c1` (stereo not drawn), -6.7% (inactive); under `CCCCS(=O)(=O)Nc1ccc(Cc2ccncc2)cc1`, 14.3% (inactive).
Under `CC(C)c1ccc(C2CC(=O)c3cnc(NC(=O)c4ccco4)nc3C2)cc1` (stereo not drawn) stands 6.3% (inactive); under `CCOC(=O)/C(=C\c1ccccc1)C(=O)c1cc(C(C)=O)c(Nc2ccccc2)s1`, -0.8% (inactive); under `CCOC(=O)c1cnc2c(c(C)nn2C)c1Oc1cc(Cl)cc(Cl)c1`, -4.2% (inactive).
Under `O=C(N1CCC(n2nc(-c3ccccc3)oc2=O)CC1)C1(c2ccccc2)CC1` stands -6.7% (inactive).
`COC(=O)c1cc(C#N)c(Oc2ccc(F)cc2)nc1C`: the inhibition was 20.6% (inactive).
Regarding `COCCNC(=O)c1cc2c(s1)-c1ccc(Cl)cc1SC2`, the inhibition is -8.6% (inactive).
Under `O=C1CC(SC(=Nc2ccccc2)Nc2ccccc2)C(=O)N1c1cccc(Cl)c1` (stereo not drawn) stands 17.2% (inactive); under `COc1ccc(C(CNC(=O)C(C)(C)Oc2ccc(Cl)cc2)N2CCCCC2)cc1` (stereo not drawn), 3.2% (inactive).
To `CN(CC(=O)Nc1cccc(F)c1)C(=O)c1cc(S(=O)(=O)N(C)C)ccc1N1CCCC1` belongs 13.5% (inactive); to `O=C(Cc1coc2ccc3ccccc3c12)NC1CCCc2ccccc21` (stereo not drawn), -1.1% (inactive).
Consider `Cc1ccc(Cn2c(=N)n(CC(=O)c3ccc([N+](=O)[O-])cc3)c3ccccc32)cc1`, for which the inhibition is 44.2% (inactive).
Under `COc1ccc(C2C(C#N)=C(N)Oc3c2c(-c2ccccc2)nn3-c2ccccc2)c(OC)c1OC` (stereo not drawn) stands 79.5% (inactive); under `CSc1ccc(CN(C)C(=O)c2cc(=O)c3ccccc3o2)cc1`, -0.8% (inactive).
To `Oc1ccccc1C1=NN(c2ccccc2)C(c2ccc(F)cc2)C1` (stereo not drawn) belongs -10.6% (inactive).
On to `CCN(C(=O)CC(C)C)c1nnc(Cn2nnc3ccccc32)s1`, for which the inhibition is 6.1% (inactive).
`Brc1ccc(-c2nnc(Cc3ccccc3)o2)cc1`: the inhibition was -5.2% (inactive).
To `N=c1c2c3c(sc2ncn1CCN1CCOCC1)CCCC3` belongs 18.2% (inactive); to `O=C(COC(=O)C1CC2C=CC1C2)Nc1cccc(S(=O)(=O)N2CCCCC2)c1` (stereo not drawn), -15.5% (inactive).
Under `COc1ccc(/C=c2\s/c(=C(/C#N)C(=O)NCc3ccco3)n(-c3ccccc3)c2=O)cc1` stands 2.8% (inactive).
